This note sets out measurements from the supplement of paper PMC6555819.

This assay deals with VDR:RXRa (NR concentration 270 nM, RXRa partner concentration 90 nM). Nature of the assay: PBM binding z-score (relative to random genomic background probes); higher = stronger binding; sequences stand for … in GC…GCGATTGACAGCGTAGAATGAAGG
The procedure:
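Protein-binding microarray (Agilent 4x180K custom design, double-stranded 60-nt probes: 5' GC cap, 34-nt variable region, 24-nt constant primer region; full probe sequence given). Purified or IVT nuclear receptor:RXRα heterodimers (3:1 NR:RXRα, mostly 270:90 nM) or homodimers were incubated for 1 h in PBS with 2% milk and no ligand, then detected with Alexa488 antibodies. Fluorescence from o1-orientation probes (~5 replicates averaged) was converted to z-scores against 500 random hg19 background probes. Variable regions are seed direct-repeat (DR0–DR5) sites, all their single-nucleotide variants and half-site ablations.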
As to TCTCGGAGGACACGAAGGTCTGAGCTTTCCAGAG, the PBM binding z-score was -0.323. The result for CCTACTGGGACAAAGGTCATTGATTCCAATGCTC reads 4.67. The value for ATCTCTAGATAAAGATAGTTCAGTGAATGCAAAT was 0.517; that for CCTATTAGTTGACCGTAAGGGCAACCGAAGCTCG was 0.821; that for GCTACAGGGTCAAGGCCAGAGTACGCGTATTGAT was 4.28. Consider TCTTGTAGATCAAAGATTAAGAAAGCCGAAGCCT, for which the PBM binding z-score was determined as 0.389. In turn, TCTGCTAGGTCAACGATGGTTAGCTAATCTGCTA yielded a PBM binding z-score of 1.26.

Sequence ATATGTAGGTTCTCGGGTCATTCAGTTTGCGCAT gave a PBM binding z-score of 5.04.

As for GGAAGGAGGGCAAGTTGATAGCAGAGTTTGATGG, the PBM binding z-score stood at 0.934. Sequence CGAACGAGGGCACGAGTTGATAGCAAATGCCGAT displayed a PBM binding z-score of 1.97.

Sequence TCGAGTAGGTTATGGGCATTCAGAATGGCGTCGA showed a PBM binding z-score of -0.235. The value for CAGCCTAGGTCAGGGCCAGTAAAGGAGGAACGTT was 0.0313. The result for ATCGAAAGGTCGTGTGGTGAGTATACAGAAAGGC reads 3.66; that for TTACCAAGGTGAAAGGTCGTTGTTGCACGCCTTG, 3.24; that for ACAGACAGGTGATTAAGGTAACTCAGGCTATCAT, 0.713. The sequence ACTAGCAGGCCAAGGTTGGGTCACTCAAACAAAG yielded a PBM binding z-score of 0.381. As for ATCTCTACGTAACCAAGTTCAGTGAATGCCGAAC, the PBM binding z-score was determined as 1.17.

Sequence TAGAGTAGGTTAGTCGGGGCATTCAGCCAACATA had a PBM binding z-score of 2.52.

Turning to TAGCCTAGGTCATTGGTCCAGTATAGTACGCATC, the PBM binding z-score stood at 2.55. In turn, AGTCAAAGCTCATCTAGGTAACGTAAGATATGCT displayed a PBM binding z-score of -0.215. The value for TCGAGTAGGTTACCAATGGGGCATTGAGCTTTCT was -0.0858; that for ATCAAAAGGTCGACGAGGTGAGTATACACCGTTT was 5.4; that for ATACCATGGTGATCGTGAGGTCGTTGATACTAAC was 2.03. The result for CCGACTGGGGCAAAAAGGTTACCATACCATCCGG reads 1.28; that for GCTAATTGGTCAGTAAAAGGTCACACACCGGTCG, 4.07. The result for TAGCCTAGGTCATATCGGGCCAGTATACGCTATA reads 2.28. In the case of CCAACTAGGTCAAGAGGTCAAAGTCCGCTTCCCG, the PBM binding z-score was 6.1.

CCAGACACGTGAGAAGGTAACTCAGCCTCGATTA returned a PBM binding z-score of -0.39. The result for TCTAGTTGCTCAAAGGTCACACACTCGAAATGCG reads 4.77; that for TGTCAAAGTTCAAAGGTAACGTAAGTATCCACAC, 5.1. The value for GCTGCTAGGTCAACTGATGGTCAGGTAAAGCTCG was 1.69; that for CCGACTGTGGCAAGGTTACCATAACGCACAGCCA was 0.0735.

For TATCGGAGGACACGAAGGTCAGAGCTTTCCAGAG, the PBM binding z-score came out at 2.32.

On to TAGCCTAGGACAGATCGGGCCAGTATACGCTATA, for which the PBM binding z-score was -0.85. TGTGCTAGGTCAACGATGGTCAGCTAATCTGCTA came in with a PBM binding z-score of 1.65. In turn, GCTGCTAGTTCAGGTTGGTCAGCTAACGGGTACG gave a PBM binding z-score of 0.0828. The value for GCTCGGAGGACAAGTTCAGAGCTTTGTCCGTAGA was 0.733; that for TAGCCTAGGCCAGATCGGGCCAGTATACGCTATA was -0.802; that for CCAACTGGGGCATAAGGTTACCATAAGCCAGCCC was 0.316.

With TCTGCTAGGTCAACGCTGGTCAGCTAATCTGCTA, the PBM binding z-score turned out to be 1.36.
